Assay results from PubChem BioAssay (NCI).
Several values for one entry are separate records, joined by “and”; a condition that tells them apart may be missing. Equal values may be shown once. Compounds without any hit were thinned out: in the full panel of roughly 79,000, 15% have a hit. Activity calls are given as the source filed them. Rule as the data show it: active = growth inhibition above about 70%; inactive = the rest.

Assays:
[1] = NCI Yeast Anticancer Drug Screen. Data for the rad50 strain (AID 155);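 also: 0% = growth of vehicle-only cultures of the same strain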; settings: S. cerevisiae rad50 strain growth inhibition; at 50.0 µM; stronger effect = higher value
Procedure, shortened: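 Compounds were tested on a yeast strain with an engineered DNA damage repair alteration; the reported value is growth inhibition normalised to vehicle treatment.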

[2] = NCI Yeast Anticancer Drug Screen. Data for the mec2-1 strain (AID 157); settings: S. cerevisiae mec2-1 strain, stronger effect = higher value
Procedure, shortened: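 Strain: mec2-1 (DNA repair/cell cycle alteration). Compound exposure, then growth measured; inhibition expressed relative to vehicle.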

[3] = NCI Yeast Anticancer Drug Screen. Data for the sgs1 mgt1 strain (AID 161);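 also: 0% = growth of cultures given vehicle only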; settings: S. cerevisiae sgs1 mgt1 strain, at 50.0 µM, stronger effect = higher value
Procedure, shortened: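 Test agents were incubated with a DNA-repair-mutant yeast strain. Growth was then read and compared against vehicle-treated controls.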

[4] = NCI Yeast Anticancer Drug Screen. Data for the cln2 rad14 strain (AID 165);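 also: 0% = growth equal to vehicle treated cultures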; settings: S. cerevisiae cln2 rad14 strain, stronger effect = higher value
Procedure, shortened: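 Compounds are applied to the cln2 rad14 yeast strain, and growth is then compared with that of vehicle-treated cultures to give inhibition.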

[5] = NCI Yeast Anticancer Drug Screen. Data for the bub3 strain (AID 167); settings: S. cerevisiae bub3 mutant strain, stronger effect = higher value
Procedure, shortened: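 Growth of a checkpoint-deficient yeast mutant is measured after compound exposure. Values represent inhibition relative to vehicle.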

[6] = NCI Yeast Anticancer Drug Screen. Data for the mlh1 rad18 strain (AID 175); settings: S. cerevisiae mlh1 rad18 strain growth inhibition; at 50.0 µM; stronger effect = higher value
Procedure, shortened: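 Read-out is yeast growth inhibition, calculated against vehicle-only controls. The compound was applied to a strain engineered with DNA damage repair alterations.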

[7] = at 5.0 µM (retest, dose inferred, filed as 0.5)

Measured: growth inhibition

O=S(=O)(O)c1ccc(CBr)cc1
inactive: [1] -27.6% | [2]; at 50.0 µM -27.6% | [3] 0.6% | [4]; at 50.0 µM -36.4% | [5]; at 50.0 µM -3.5% | [6] -6.85%

O.O.O=Cc1ccccc1O.O=Cc1ccccc1O.[Co]
active: [1] 98.2% | [2]; at 50.0 µM 92.2% | [3] 97.8% | [4]; at 50.0 µM 79.1% | [6] 98.3%

N#CCCCCCl
inactive: [1] 19.4% | [2]; at 50.0 µM 10.9% | [4]; at 50.0 µM 25.2% | [5]; at 50.0 µM 13.6% | [6] 28.9%

O=C1CC(c2cccc(Br)c2)n2cccc21 (configuration not stated)
inactive: [1] 9.9% | [2]; at 50.0 µM -1.1% | [3] 9.95% | [4]; at 50.0 µM 37.5% | [6] -5.7%

O=[As](O)(O)c1ccc2nc3cc([As](=O)(O)O)ccc3nc2c1
inactive: [1] -11.1% | [3] -20.4% | [4]; at 50.0 µM 3.8% | [5]; at 50.0 µM 2.35% | [6] -30.9%

COc1cccc2c1C(=O)c1c(O)c3c(c(O)c1C2=O)CC(O)(C(=O)CO)CC3OC1CC(N2CCOCC2C#N)C(O)C(C)O1 (configuration not stated)
active: [1] 86.7% | [2]; at 50.0 µM 90.2% | [3] 88.9% | [4]; at 50.0 µM 86.5% | [6] 89.8%

CCC(C)(C)OC(=O)CCl
inactive: [1] -0.25% | [3] 7.8% | [4]; at 50.0 µM 5.2% | [5]; at 50.0 µM 36.7% | [6] -5.15%

CCOC(=O)CC(=O)c1ccccc1
inactive: [1] 16.9% and -9.6% | [2]; at 50.0 µM -17.6% and -2% | [6] 14.1% and -15.7%

COc1ccc(C=O)cc1
inactive: [1] 41.5% | [3] -7.5% | [4]; at 50.0 µM -21.2% | [5]; at 50.0 µM 0.8% | [6] 21.5%

CCCCCCCC[As](=O)(O)CCCCCCCC
inactive: [1] -2.95% | [2]; at 50.0 µM -0.3% | [4]; at 50.0 µM -6.85% | [5]; at 50.0 µM -0.7% | [6] -10.2%

O=C1CC2OCC=C3CN4CCC56c7ccccc7N1C5C2C3CC46 (configuration not stated) (tested in a mixture with another compound)
inactive: [1] 25% and 2.65% and 6.9% | [2]; at 50.0 µM -7.15% and 22.6% and -14.6% | [3] -15.7% and -7.3% and -9.45% | [5]; at 50.0 µM 3.35% and 5.1% and -9.9% | [6] 5.7% and 9.45% and 10.1%

CC(=O)O.CC(=O)O.CC(=O)O.CC(=O)O.CC(=O)O.CC(=O)O.O.[Ti].[Ti]
inactive: [1] -6.65% | [2]; at 50.0 µM -23.8% | [3] -23.6% | [4]; at 50.0 µM -4.2% | [6] -34%

CCOc1ccc([N+](=O)[O-])cc1CNCCBr
inactive: [1] 3.3% | [3] -0.45% | [4]; at 50.0 µM -22.1% | [5]; at 50.0 µM -3.1% | [6] 12.2%

CCCC[P+](C#Cc1ccccc1)(CCCC)CCCC
inactive: [1] 8.65% | [2]; at 50.0 µM 3.5% | [4]; at 50.0 µM 3.75% | [5]; at 50.0 µM -3.2% | [6] 2%

c1cc[c]([Sn]([c]2ccccc2)[c]2ccccc2)cc1.c1cc[c]([Sn]([c]2ccccc2)[c]2ccccc2)cc1
inactive: [2]; [7] 51% | [4]; [7] 9% | [5]; [7] 54%

C/C=C1/CN2CCC34c5ccccc5N(C)C23C2CC1C4(C(=O)OC)C(O)O2 (configuration not stated)
inactive: [1] -31% | [2]; at 50.0 µM -31.8% | [3] -24.7% | [4]; at 50.0 µM -4.2% | [6] -58.9%

CC(=O)Oc1ccc([As](=O)(O)O)cc1
inactive: [1] 5.55% | [2]; at 50.0 µM -7.75% | [3] 3.75% | [4]; at 50.0 µM -11.8% | [6] 1.05%

CCOC(=O)C(=O)CC(=O)[C@H]1CC[C@H]2[C@@H]3CC[C@@H]4C[C@H](O)CC[C@]4(C)[C@H]3C(=O)C[C@]12C
inactive: [1] 30.6% | [3] 40.8% | [4]; at 50.0 µM 37.5% | [5]; at 50.0 µM -3.8% | [6] 34.7%

O=[N+]([O-])O.[Ce]
inactive: [1] 13.3% | [3] 17.9% | [4]; at 50.0 µM 5.8% | [5]; at 50.0 µM 24.6% | [6] 4.15%

CC(C)CCC(=O)c1ccoc1
inactive: [1] -2.45% | [2]; at 50.0 µM -9.95% | [3] -1.55% | [4]; at 50.0 µM 3.65% | [6] -28.6%

CC[As](CC)SCC1OC(OC(C)=O)C(OC(C)=O)C(OC(C)=O)C1OC(C)=O (configuration not stated)
inactive: [3] 68.2% | [5]; at 50.0 µM 65.8%
active: [1] 99.1% | [4]; at 50.0 µM 99.5% | [6] 98.9%

COc1ccc2c(c1O)[C@@]13C=C(O)C(=O)C=C1[C@@H](C2)N(C)CC3
inactive: [1] 40% | [2]; at 50.0 µM 4.6% | [3] 11.6% | [4]; at 50.0 µM 23.6% | [6] -47.9%

C[CH2][Sn]([CH2]C)([O]C(=O)c1ccccc1F)[O]C(=O)c1ccccc1F
inactive: [1] -8.75% | [2]; at 50.0 µM 27.6% | [3] 4.1% | [4]; at 50.0 µM 22.6% | [6] 28.1%

c1ccc(CN2C3CCCC2CC(c2ccccc2)C3)cc1 (configuration not stated)
active: [1] 79.8% | [3] 80.3% | [4]; at 50.0 µM 71.8% | [6] 85.5%
inactive: [2]; at 50.0 µM 63.9%

CC(F)C(N)C(=O)O (configuration not stated)
inactive: [1] -7.9% | [2]; at 50.0 µM -3.65% | [3] -7.75% | [4]; at 50.0 µM -1.7% | [6] -11.9%

CC[C@@]1(O)C(=O)OCc2c1c(Cl)c1n(c2=O)Cc2cc3ccccc3nc2-1
inactive: [1] -21.1% | [2]; at 50.0 µM -23.9% | [4]; at 50.0 µM 17.7% | [5]; at 50.0 µM -28.5% | [6] -70%

CN1CCC2CC(=O)NC1(C)C2(C)C (configuration not stated)
inactive: [1] 13.2% | [3] 17.9% | [4]; at 50.0 µM 4.5% | [5]; at 50.0 µM -2.2% | [6] 11.9%

O=C(COc1ccc(Cl)c(Cl)c1)NCCc1cc[n+](Cc2ccc(Cl)cc2S(=O)(=O)F)cc1
inactive: [1] 7.45% | [3] -9.05% | [4]; at 50.0 µM 31.5% | [5]; at 50.0 µM 1.8% | [6] 11.9%

CNC(=O)Oc1cccc(N=CN(C)C)c1
inactive: [1] 7.65% | [3] 0% | [4]; at 50.0 µM 9.9% | [5]; at 50.0 µM -20.4% | [6] 16.7%

COc1cc2c(c(Oc3ccc(C)cc3)c1)CN(C)CC2
inactive: [1] 32.4% | [3] 47.9% | [4]; at 50.0 µM 39.7% | [5]; at 50.0 µM 63.6% | [6] 58.8%

O=C(CCl)Nc1ccccc1Cl
inactive: [1] 39% | [2]; at 50.0 µM 9.65% | [3] 25.9% | [4]; at 50.0 µM 18.6% | [6] 45.1%

CCOC(=O)C1C(=O)C(=O)N2CCc3c([nH]c4ccccc34)C12 (configuration not stated)
inactive: [1] 17.5% | [3] 34% | [4]; at 50.0 µM 12.4% | [5]; at 50.0 µM -3% | [6] 15.6%

NC1=NC(=O)C(c2ccccc2)(c2ccccc2)O1
inactive: [1] -1% | [3] 5.95% | [4]; at 50.0 µM -0.65% | [5]; at 50.0 µM -19.3% | [6] -4.15%

O=C1C(=O)c2ccccc2-c2ccccc21
inactive: [1] 36.6% and 34.6% | [2]; at 50.0 µM 31.1% and 18.2% | [4]; at 50.0 µM -6.65% and -35.9% | [5]; at 50.0 µM 25.9% and 30.6% | [6] 5.35% and 9.6%

CCOP(=O)(OCC)/C(C#N)=C/c1ccc(C#N)cc1
inactive: [1] 30.6% | [3] 10.8% | [4]; at 50.0 µM 12.3% | [5]; at 50.0 µM 14.7% | [6] 55.2%

c1cc(CCN2CCCCC2)ccn1
inactive: [1] -2.75% | [2]; at 50.0 µM -6.25% | [3] -26.5% | [4]; at 50.0 µM -81.7% | [6] -25.1%

O=C1CC2OCC=C3CN4CCC56c7ccccc7N1C5C2C3CC46 (configuration not stated)
inactive: [1] 9.65% | [2]; at 50.0 µM 2.3% | [3] 4.15% | [5]; at 50.0 µM 8.9% | [6] -9.25%

O=C(COc1ccc(Cl)cc1C(=O)O)Nc1cccc(NC(=O)Nc2cccc(S(=O)(=O)F)c2)c1
inactive: [1] 2.3% | [2]; at 50.0 µM -13.3% | [4]; at 50.0 µM -17.9% | [5]; at 50.0 µM 1.95% | [6] 11.6%

C#CCC1(OC(N)=O)CCCCC1
inactive: [1] 19.2% | [2]; at 50.0 µM 14.8% | [4]; at 50.0 µM -38.2% | [5]; at 50.0 µM 3.65% | [6] -16.6%

CCCCC(CC)C(=O)O.[Sn] (configuration not stated)
inactive: [1] -20.5% | [3] -10.3% | [4]; at 50.0 µM -10.4% | [5]; at 50.0 µM -20.9% | [6] -15.8%

CC(=O)c1ccc([As](=O)(O)O)cc1
inactive: [1] -10.3% | [3] -13.4% | [4]; at 50.0 µM -21.4% | [5]; at 50.0 µM -29.1% | [6] -30.8%
